Compounds with a hit are over-represented: about 3.1% of the library has one in this group of screens.
TRb-SRC2 inh: inhibitors of human thyroid hormone receptor beta-SRC2 interaction. P10828. TRbeta-SRC2 peptide binding, fluorescence polarization; receptor liganded with 1 µM T3. Potency, µM (doses to about 106 µM), without a hit: top-dose activity change, negative = inhibition, most hits filed as inhibitors. 280,000 compounds, 0.065% hits;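 also: plate controls were bound peptide for no effect and peptide without receptor for full effect; nearly all actives have a fitted effect of over 50% in size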
Target sequence (P10828 whole entry, looked up): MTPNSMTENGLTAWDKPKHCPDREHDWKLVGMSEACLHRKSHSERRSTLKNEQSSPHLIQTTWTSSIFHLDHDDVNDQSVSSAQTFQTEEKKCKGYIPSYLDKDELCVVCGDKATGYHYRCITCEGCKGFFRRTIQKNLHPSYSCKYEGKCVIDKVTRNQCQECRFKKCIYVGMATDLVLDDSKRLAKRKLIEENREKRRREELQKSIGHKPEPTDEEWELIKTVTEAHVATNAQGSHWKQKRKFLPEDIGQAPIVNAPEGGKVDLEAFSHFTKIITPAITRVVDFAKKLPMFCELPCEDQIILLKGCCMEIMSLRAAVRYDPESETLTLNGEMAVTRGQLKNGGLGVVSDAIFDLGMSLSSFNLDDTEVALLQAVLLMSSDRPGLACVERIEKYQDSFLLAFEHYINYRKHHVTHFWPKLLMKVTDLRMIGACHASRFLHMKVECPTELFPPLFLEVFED
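TRb LBD 0.6 uM + Texas Red SRC2 peptide 20 nM, 1 uM T3, Tris buffer w/ 5% DMSO; compound pinned, 5 h RT; FP read ex 555/em 632; normalized to unbound and bound controls.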
Tau FP inhib: tau fibrillization inhibition (FP); P10636; AID 1468; K18 P301L tau heparin fibrillization, Alexa594 FP, 6 h; 280,000 compounds, 0.39% hits; Potency, µM (doses to about 57.7 µM), for inactives: at the top dose activity, negative = inhibition, actives largely listed as inhibitors; also: nearly all actives have a fitted effect of over 55% in size
Target sequence (P10636 561-689 P618L limits assumed): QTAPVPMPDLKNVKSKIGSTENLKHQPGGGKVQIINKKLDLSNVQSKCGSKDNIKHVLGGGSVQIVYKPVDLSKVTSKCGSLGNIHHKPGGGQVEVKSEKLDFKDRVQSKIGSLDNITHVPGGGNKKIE
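FP of Alexa 594-tau after heparin (20 uM) induction. Substrate: human K18 P301L, 15 uM unlabeled, 0.24 uM labeled. Buffer 100 mM sodium acetate pH 7. 6 hr, 37 C.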
TexasRed fluor: counter-screen for TRb-SRC2 inhibitors: fluorescence interference | TRb/SRC2 Texas Red total fluorescence interference | Potency, µM (titrated, usually from 106 µM), for the others: at the top dose fluorescence change, negative = quenching | 280,000 compounds, 0.29% hits | AID 1479; active = well fitted curve in either direction with a large enough effect; inconclusive = small, poorly fitted or top-dose-only effect
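Human TRb ligand-binding domain at 0.6 uM with 20 nM Texas Red SRC2 peptide in Tris buffer containing 1 uM T3 and 5% DMSO, incubated with compound 5 h at ambient temperature. Total fluorescence (555/632 nm) calculated as parallel + 2 × perpendicular.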
Tau fluor counter: counter-screen for tau fibril formation inhibitors. Potency, µM (highest dose often 57.7 µM), inactives show at the top dose activity change, negative = decrease. 280,000 compounds, 0.93% hits. tau K18 P301L Alexa594 fluorescence, heparin fibrillization; also: nearly all actives have a fitted effect of over 55% in size
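Human tau K18 P301L (15 uM unlabeled, 0.24 uM Alexa 594-labeled) in 100 mM sodium acetate pH 7 with 20 uM heparin, 6 hr at 37 C. ThT 30 uM added, 1 hr ambient; Alexa 594 FP and total fluorescence read at 555/632 nm.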
Tau ThT inhib: inhibitors of human tau fibril formation, thioflavin T binding; P10636; recombinant tau K18 P301L, heparin-induced fibrillization, ThT fluorescence; Potency, µM (highest dose often 57.4 µM), for the others: top-dose activity, negative = inhibition, actives largely listed as inhibitors; 270,000 compounds, 2.1% hits; AID 1460; also: nearly all actives have a fitted effect of over 55% in size
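Using a mix of unlabeled (15 uM) and Alexa 594-labeled (0.24 uM) tau K18 P301L, heparin-triggered fibrillization over 6 hr at 37 C was scored by ThT fluorescence.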
An asterisk follows results filed as active; ? = inconclusive; . = no result shown; [ ] = remark or other dose. Unless noted, calls follow the shape of the dose curve; as a rule, active = well fitted curve in the direction sought with a large enough effect; inconclusive = small, poorly fitted or top-dose-only effect, or another doubt; inactive = no such curve, though single readings can be large; an effect the other way counts as inactive or inconclusive. Unless noted, % is scaled to controls: 0 for no effect and ±100 for the full control effect; potency is read from the fitted curve at half-maximal effect.

SMILES	TRb-SRC2 inh	Tau FP inhib	TexasRed fluor	Tau fluor counter	Tau ThT inhib
CCOc1ccccc1NC(=O)C1=C(C)Nc2ncnn2C1c1cccs1 (stereo unspecified)	1.7%	6.3%	-6.3%	-2.1%	3.3%
CCOc1ccc(S(=O)(=O)N2CCN(Cc3nc4ccc(C)cc4o3)CC2)cc1	0.7%	12.6%	-0.7%	-10.5%	-4.3%
COc1cc(/C=C/C(=O)OCC(=O)c2c[nH]c3ccccc23)ccc1OC(F)F	4.7%	?	-2.0%	?	-12.2%
COC(=O)/C(=C/Nc1ccc(O)cc1)[N+](=O)[O-]	?	?	4.4%	?	17.8µM*
CC(=O)n1cc(C(C[N+](=O)[O-])SCCN)c2ccccc21 (stereo unspecified)	9.1%	-9.9%	-1.9%	-18.9%	12.6µM*
Cc1ccc(NC(=O)Cn2c(=O)n(Cc3nc(-c4ccccc4)no3)c(=O)c3ccccc32)cc1C	-13.3%	?	-2.3%	-21.4%	21.8%
COc1ccc2nc(N=Nc3ccc(O)c4ccccc34)sc2c1	0.6%	-14.7%	-8.2%	?	2.51µM*
Cc1ccc(C(C)(C)C)c(O)c1	-0.1%[201 µM]	.	-5.5%[201 µM]	.	.
O=[N+]([O-])c1ccc(Nc2ccc(Cl)cc2)nc1	-2.6%	-2.7%	-4.3%	-6.4%	-6.5%
COc1cc(OC)c(NC(=O)N2CC=C(c3c[nH]c4ccccc34)CC2)cc1Cl	2.8%	?	-2.1%	7.94µM*[quencher]	?
CCOC(=O)c1ccccc1NC(=O)CSc1nnc(CC)n2c1cc1occc12	3.4%	-1.8%	-2.3%	-14.3%	?
COc1ccc2nc(-n3c(C)ccc3C)sc2c1	0.0%	-11.9%	-2.4%	-12.0%	?
O=Cc1ccc(N2CCCC2)c([N+](=O)[O-])c1	1.9%	2.8%	-3.9%	-3.7%	?
COc1cc(NC(=O)CSC2=Nc3ccccc3N=C(c3ccc(F)cc3)C2)cc(OC)c1	0.7%	-12.5%	-2.8%	-25.4%	6.0%
Cc1ccccc1OCc1ccc(-c2nc(C#N)c(N3CCN(c4ccccc4)CC3)o2)o1	-14.0%	-2.6%	3.98µM*[quencher]	-19.0%	-5.4%
Cc1cccc(N2C(S)=C(C#N)C(=O)NC2c2ccco2)c1 (stereo unspecified)	-2.7%	-9.5%	-0.4%	-5.7%	-4.4%
CCN(CC)CCn1c(-c2ccccc2)nc2c(NC3CCCCC3)nc(C)nc21	5.0%	7.3%	-3.8%	-9.3%	-8.7%
O=C(c1coc2ccc(O)cc12)C1CC1	2.6%	11.7%	-0.1%	-3.6%	-10.5%
COc1ccc(C2CC(=O)N3CN(c4ccc(C)c(Cl)c4)CSC3=C2C#N)cc1OC (stereo unspecified)	1.5%	22.4µM*	3.1%	-28.1%	14.1µM*
COc1ccc(Nc2nc(-c3cccc([N+](=O)[O-])c3)nc3ccccc23)cc1	14.3%	?	-0.7%	3.55µM*[quencher]	?
CCOc1ccc2nc(N3CCCC(C(=O)NCCc4ccc(C)cc4)C3)sc2c1 (stereo unspecified)	-5.0%	3.7%	?	-12.4%	?
Cc1ccc(NS(=O)(=O)c2ccc3nc(-c4ccccc4)[nH]c3c2)c(Br)c1	3.6%	?	0.0%	?	7.6%
CC(=O)c1cc(NC(=O)c2cccc(C(F)(F)F)c2)c(=O)oc1C	-6.9%	35.5µM*	0.4%	-28.5%	25.1µM*
O=S(=O)(Nn1c(O)c(C=C2N=c3ccccc3=N2)sc1=S)c1ccccc1	10.0%	0.2%	-3.9%	?	11.2µM*
O=c1[nH]c(CSc2nnc(Cc3ccccc3)o2)nc2ccccc12	-3.0%	-8.5%	0.9%	-10.8%	-3.7%
SMILES	TRb-SRC2 inh	Tau FP inhib	TexasRed fluor	Tau fluor counter	Tau ThT inhib
Cc1ccc(C(=O)c2cn(Cc3ccccc3C)c3nc(C)ccc3c2=O)cc1	-1.3%	3.3%	11.2%	-9.1%	-14.0%
CCOc1cc(CNCCSc2nnnn2C)cc(Cl)c1OCc1ccc(Cl)cc1	-11.8%	-2.4%	20µM*[quencher]	?	?
Cc1ccc(NC(=O)Cc2coc3ccc(C(C)C)cc23)cc1Cl	-27.6%[53 µM]	?	0.159µM*[quencher]	?	-13.3%
O=c1c(-c2cc(-c3ccccc3)nc3c2COc2ccccc2-3)coc2ccc(Cl)cc12	-8.3%	-8.2%	20µM*[quencher]	-12.8%	-2.5%
CSc1ccc(N=Nc2c(C)[nH]n(C)c2=O)cc1	-2.8%	-2.0%	0.3%	-7.8%	8.91µM*
CN(C)c1cc(N/N=C/c2ccc(Cl)cc2)nc(N(C)C)n1	0.6%	-18.7%	-0.6%	?	14.1µM*
Cc1ccc(Cl)cc1N1CCN(C(=O)c2cnc(N3CCOCC3)c3ccccc23)CC1	-14.7%	4.5%	70.8µM*[quencher]	-7.9%	-14.8%
COc1ccc(C(C)(C)C)cc1NC(=O)Nc1ccc2c(c1)OCO2	1.2%	?	1.2%	14.1µM*[quencher]	?
COc1ccc(Br)cc1CNC(=O)CCCn1c(=O)c2cccn2c2cccnc21	5.2%	10.4%	-0.3%	-2.0%	-6.2%
Cc1c(C(=O)Nc2ccccc2)sc2nc(-c3cc4ccccc4oc3=O)[nH]c(=O)c12	-2.2%	-4.2%	282µM*[quencher]	2.3%	3.8%
Cc1c(C#N)c(O)n(CCO)c(=O)c1N=Nc1ccccc1	-3.3%	-3.1%	-2.6%	-6.6%	12.6µM*
COC(=O)c1c(NC(=O)/C=C/c2ccc(OC)cc2)sc2c1CCC2	-4.4%	-9.0%	0.6%	-9.5%	-13.8%
Cc1ccc(NCC(=O)N=Nc2c(O)[nH]c3ccc([N+](=O)[O-])cc23)cc1	-13.7%	2.9%	?	25.1µM*[quencher]	15.8µM*
COc1ccc(NC(=O)Cn2nnc(-c3ccccc3NS(=O)(=O)c3ccccc3)n2)cc1	-4.9%	15.8µM*	-2.5%	?	13.5%
CCOC(=O)c1c(C)oc2nc(C)nc(NCCc3ccc(C)cc3)c12	-4.8%	-1.8%	-18.0%	-7.2%	-11.2%
COc1cc(SC#N)ccc1N=Cc1c(C)[nH]n(-c2ccc(Cl)cc2)c1=O	-2.3%	?	-6.9%	-23.3%	11.2µM*
CC(Oc1ccccc1)C(=O)Nc1ccccc1O (stereo unspecified)	-6.7%	7.1%	-0.5%	-8.2%	-6.6%
COc1ccc2[nH]c3c(C)c4ccncc4c(C)c3c2c1	-5.3%	-8.2%	-11.3%	?	3.55µM*
O=C(O)c1cccc(S(=O)(=O)Nc2ccc([N+](=O)[O-])cc2O)c1	2.5%	?	-2.9%	-24.3%	-25.4%
CN(C)c1ccc(NC(=O)Nc2csc3ccccc23)cc1	2.3%	-13.3%	3.9%	7.08µM*[quencher]	3.55µM*
COc1cc(C2Nc3ccccc3-c3cc(C)nn32)ccc1O (stereo unspecified)	7.5%	6.3%	1.7%	-20.2%	-10.8%

Screens from PubChem.
